High-throughput results deposited in PubChem BioAssay by University of Kansas High Throughput Screening Laboratory.
The full list was thinned out, with hits kept by preference.
mHTT-CaM PPI inh – disrupts binding of mutant huntingtin to calmodulin; P42858; AlphaScreen His-mHTT/GST-CaM binding, luminescence; inhibition, % at 15 µM; 190,000 tested, 3.6% active; AID 1671202
Target sequence (P42858 whole entry, looked up, change not shown): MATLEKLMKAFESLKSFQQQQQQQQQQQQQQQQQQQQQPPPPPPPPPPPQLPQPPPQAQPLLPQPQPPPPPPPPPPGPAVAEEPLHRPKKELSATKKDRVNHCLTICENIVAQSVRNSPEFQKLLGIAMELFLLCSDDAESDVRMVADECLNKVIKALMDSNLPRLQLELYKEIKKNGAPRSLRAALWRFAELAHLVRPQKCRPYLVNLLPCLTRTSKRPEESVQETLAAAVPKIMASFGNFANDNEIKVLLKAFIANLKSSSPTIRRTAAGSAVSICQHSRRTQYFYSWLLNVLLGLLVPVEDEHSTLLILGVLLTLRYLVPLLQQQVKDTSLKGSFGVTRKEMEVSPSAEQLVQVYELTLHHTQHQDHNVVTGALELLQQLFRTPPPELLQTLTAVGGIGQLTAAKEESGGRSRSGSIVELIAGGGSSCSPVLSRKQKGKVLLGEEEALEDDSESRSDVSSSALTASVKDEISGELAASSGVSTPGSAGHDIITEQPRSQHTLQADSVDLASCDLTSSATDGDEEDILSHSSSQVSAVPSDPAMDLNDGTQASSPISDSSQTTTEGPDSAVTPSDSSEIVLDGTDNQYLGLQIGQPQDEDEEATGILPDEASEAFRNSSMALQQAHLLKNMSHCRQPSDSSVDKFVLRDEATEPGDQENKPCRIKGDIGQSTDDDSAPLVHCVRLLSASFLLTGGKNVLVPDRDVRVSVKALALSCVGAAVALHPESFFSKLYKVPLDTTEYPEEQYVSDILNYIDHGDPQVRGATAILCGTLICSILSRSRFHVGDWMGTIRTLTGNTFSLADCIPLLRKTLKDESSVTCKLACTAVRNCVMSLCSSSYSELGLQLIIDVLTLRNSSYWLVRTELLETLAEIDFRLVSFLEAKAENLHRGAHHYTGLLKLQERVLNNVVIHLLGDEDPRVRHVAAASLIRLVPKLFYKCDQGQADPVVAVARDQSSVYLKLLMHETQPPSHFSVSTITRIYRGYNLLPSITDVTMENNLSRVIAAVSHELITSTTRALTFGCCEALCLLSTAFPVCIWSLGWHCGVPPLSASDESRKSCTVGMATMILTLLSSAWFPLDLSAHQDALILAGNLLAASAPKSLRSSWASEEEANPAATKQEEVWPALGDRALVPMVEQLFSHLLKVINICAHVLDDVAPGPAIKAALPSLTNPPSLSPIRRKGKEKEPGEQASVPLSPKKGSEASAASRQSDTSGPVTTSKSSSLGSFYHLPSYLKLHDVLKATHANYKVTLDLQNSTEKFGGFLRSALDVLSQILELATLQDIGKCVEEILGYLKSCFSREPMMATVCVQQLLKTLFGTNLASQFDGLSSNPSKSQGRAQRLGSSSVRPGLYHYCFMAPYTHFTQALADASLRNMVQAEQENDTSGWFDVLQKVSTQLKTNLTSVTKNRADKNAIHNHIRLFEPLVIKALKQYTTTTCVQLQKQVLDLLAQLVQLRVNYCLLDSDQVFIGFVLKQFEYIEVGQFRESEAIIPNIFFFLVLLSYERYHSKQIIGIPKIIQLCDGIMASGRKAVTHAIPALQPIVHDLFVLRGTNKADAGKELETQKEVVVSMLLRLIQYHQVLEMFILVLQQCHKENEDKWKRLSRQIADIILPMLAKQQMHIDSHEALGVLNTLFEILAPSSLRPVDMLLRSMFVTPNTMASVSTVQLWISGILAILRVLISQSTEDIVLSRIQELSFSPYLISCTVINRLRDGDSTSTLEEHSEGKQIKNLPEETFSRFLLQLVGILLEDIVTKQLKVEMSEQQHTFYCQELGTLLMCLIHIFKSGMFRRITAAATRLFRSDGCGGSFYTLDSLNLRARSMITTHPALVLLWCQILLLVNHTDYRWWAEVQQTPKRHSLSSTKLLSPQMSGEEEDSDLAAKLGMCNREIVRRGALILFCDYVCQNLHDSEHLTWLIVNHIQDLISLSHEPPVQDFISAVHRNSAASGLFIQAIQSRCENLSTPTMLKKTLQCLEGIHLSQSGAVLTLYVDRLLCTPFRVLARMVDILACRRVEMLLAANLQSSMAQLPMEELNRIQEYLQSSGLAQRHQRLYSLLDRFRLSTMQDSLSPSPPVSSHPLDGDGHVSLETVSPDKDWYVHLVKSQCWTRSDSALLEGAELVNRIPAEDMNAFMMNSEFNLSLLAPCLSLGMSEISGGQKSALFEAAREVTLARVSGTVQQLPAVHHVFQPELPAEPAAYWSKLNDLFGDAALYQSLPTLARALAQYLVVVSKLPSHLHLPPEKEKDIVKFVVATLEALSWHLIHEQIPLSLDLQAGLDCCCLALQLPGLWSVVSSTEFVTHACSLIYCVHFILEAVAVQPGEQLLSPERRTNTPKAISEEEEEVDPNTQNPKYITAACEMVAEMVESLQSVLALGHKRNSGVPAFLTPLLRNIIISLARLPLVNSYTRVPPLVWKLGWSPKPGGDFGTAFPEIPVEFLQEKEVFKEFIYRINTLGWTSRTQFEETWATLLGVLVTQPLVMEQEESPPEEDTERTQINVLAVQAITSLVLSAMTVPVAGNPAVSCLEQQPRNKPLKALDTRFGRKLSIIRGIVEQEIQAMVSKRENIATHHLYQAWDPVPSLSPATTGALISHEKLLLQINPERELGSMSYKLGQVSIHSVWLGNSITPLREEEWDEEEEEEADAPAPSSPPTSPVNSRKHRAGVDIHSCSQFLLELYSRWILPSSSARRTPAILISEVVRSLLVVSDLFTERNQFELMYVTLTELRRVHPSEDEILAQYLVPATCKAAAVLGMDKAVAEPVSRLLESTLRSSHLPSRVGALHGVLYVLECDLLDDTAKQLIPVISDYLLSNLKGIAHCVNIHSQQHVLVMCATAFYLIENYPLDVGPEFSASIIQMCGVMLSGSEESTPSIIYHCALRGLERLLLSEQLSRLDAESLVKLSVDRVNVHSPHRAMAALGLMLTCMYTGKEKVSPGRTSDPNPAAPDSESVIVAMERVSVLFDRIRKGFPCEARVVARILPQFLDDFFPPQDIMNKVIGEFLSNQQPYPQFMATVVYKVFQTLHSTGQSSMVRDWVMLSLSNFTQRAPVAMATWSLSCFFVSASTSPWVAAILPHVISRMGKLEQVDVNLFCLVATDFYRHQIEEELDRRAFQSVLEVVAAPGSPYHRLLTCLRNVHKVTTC
Pf apPOL inh – Pf-apPOL DNA polymerase inhibition | Recombinant Pf-apPOL, molecular beacon fluorescence, 1.5 h | inhibition, % at 10 µM | 210,000 tested, 0.25% active | AID 1794808
Hits are given with their value; - = inactive; . = not tested or not shown. Cut-off read from the data, not from the text of the source: active = inhibition above about 50%; inactive = the rest.

SMILES	mHTT-CaM PPI inh	Pf apPOL inh
COc1ccccc1N1CCN(Cc2ccc(O)cc2)CC1	-	-
COc1ccc2c(c1)C1(CCN(C(=O)Nc3ccccc3)C1)C(=O)N2 (stereo unspecified)	-	-
CCc1c(C(=O)O)nnn1Cc1ccccc1C	-	-
CN(Cc1ccccc1)C(=C(Cl)Cl)/C(=C1\NCCN1Cc1ccc(Cl)nc1)[N+](=O)[O-]	65	-
C=CCSc1nc2ccccc2c(=O)n1-c1ccccc1F	-	-
Cc1ccc(C2c3c(c4ccccc4oc3=O)Oc3c2c(=O)oc2ccccc32)o1	-	-
Cc1cccc(-n2c(-c3cccnc3)nc3ccccc3c2=O)c1	100	-
Clc1ccc(N2CCN(Cc3ccc4c(c3)OCO4)CC2)cc1	-	-
CCOc1ccccc1N1CCN(Cc2ccc(F)c(Br)c2)CC1	68	-
Cc1nccc2c1[nH]c1ccccc12	.	-
O=C1OC(c2cncc(Br)c2)=N/C1=C/c1cccc(Cl)c1Cl	-	-
Cc1nc2cc(C(=O)N3CCC4(CC3)OCCO4)ccc2n1-c1ccc(Br)cc1	57	-
CCN1C(=O)NC(=O)/C(=C/c2cn(CC(=O)NCc3ccco3)c3ccccc23)C1=O	51	-
N#CC1=C(N)Oc2c(c(=O)oc3ccccc23)C1c1cc([N+](=O)[O-])ccc1Cl (stereo unspecified)	-	-
O=C(CN1C(=O)CN=C(c2ccccc2)c2cc(Cl)ccc21)Nc1cccc(C(F)(F)F)c1	82	-
COc1ccc2c(c1)C1(CCN(C(=O)C3CCC3)C1)C(=O)N2C (stereo unspecified)	-	-
O=C1CNC(c2ccccc2Cl)c2cc(Br)ccc2N1 (stereo unspecified)	61	-
COc1ccc(OC)c(-n2c(O)c(C=C3C=Nc4ccccc43)c(=O)[nH]c2=O)c1	-	-
CC(=O)N1CC(=O)Nc2ccc(Br)cc2C1c1ccccc1Cl (stereo unspecified)	-	-
O=c1oc2ccccc2c(O)c1C(c1ccccc1[N+](=O)[O-])c1c(O)c2ccccc2oc1=O	-	-
CCc1ccc(CN2CCN(c3ccccc3C)CC2)cc1	-	-
CCOc1ccccc1N1CCN(Cc2ccc(F)c(F)c2)CC1	-	-
CCn1cc(C(=O)NCc2cccc(Br)c2)c2cccnc21	58	-
O=C1CC(=O)N(c2cccc(Cl)c2Cl)C(=O)N1	-	-
Cc1cc(OC(=O)N(C)C)cc2c1C(=O)C(=Cc1cccnc1)O2	-	-
SMILES	mHTT-CaM PPI inh	Pf apPOL inh
CC(C)(O)C1C2OC(=O)C1C1(O)C3OC3C3C(=O)OC2C31C (stereo unspecified)	.	-
COc1ccc(C2C3C(=NN2C(C)=O)C2CCN3CC2)cc1 (stereo unspecified)	-	-
CCN(CC)C(=O)c1ccc(NC(=O)c2ncn[nH]2)cc1	-	-
CCCCNC(=O)c1n[se]nc1-c1ccccc1O	-	-
COCCN1CCC(N2CCCN(C(=O)Cc3cccc(Cl)c3)CC2)C1=O (stereo unspecified)	-	-
CNC(=O)Oc1cc([N+](=O)[O-])cc2cccnc12	100	-
Cc1cccc(NC(c2ccc(N(C)C)cc2)c2ccc3ccc(C)nc3c2O)n1 (stereo unspecified)	100	-
O=C(CN1C(=O)CN=C(c2ccccc2)c2ccccc21)Nc1cccc(Cl)c1	-	-
Brc1ccc(CN2CCN(c3ccccc3)CC2)cc1	-	-
O=C(c1nccs1)C1CCCN1 (stereo unspecified)	98	.
Cc1cc(N2CCN(C)CC2)c2[nH]c3ccccc3c2c1	79	-
CC1N=C(c2ccccc2)c2ccccc2N(CC(=O)NCc2ccco2)C1=O (stereo unspecified)	-	-
COc1ccc2c(c1)C1(CCN(C(=O)c3cccc(Br)c3)C1)C(=O)N2 (stereo unspecified)	-	-
CCN(CC)C(=O)c1ccc2c(c1)C1C=CCC1C(c1ccc([N+](=O)[O-])cc1)N2 (stereo unspecified)	70	-
COc1ccccc1CCNCc1ccc2c(c1)OCO2	-	-
Cc1ccc(NC(=O)CN2C(=O)C(C)N=C(c3ccccc3)c3ccccc32)cc1Cl (stereo unspecified)	52	-
O=C1CN=C(c2ccccc2Br)c2cc(Cl)ccc2N1	-	-
Cc1cc(C)n(C(=O)CN2C(=O)CN=C(c3ccccc3)c3cc(Br)ccc32)n1	64	-
Cc1[nH]c2ccccc2c1CCN	100	-
COc1ccccc1CCNCc1cc(OC)c2c(c1)OCO2	89	-
Cn1cc(C(=O)Nc2ccc3c(c2)OCO3)c2cccnc21	-	-
Cc1c(C#N)c(N)n(CCCn2ccnc2)c1C	99	.
OC(CN(Cc1ccccc1)Cc1ccccc1)c1ccc2cc[nH]c2c1 (stereo unspecified)	68	-
O=C(Cc1cccs1)N1CCCN(C2CCN(Cc3ccc(F)cc3)C2=O)CC1 (stereo unspecified)	60	-
OCCN(CCc1ccccc1)Cc1ccccc1	-	-
SMILES	mHTT-CaM PPI inh	Pf apPOL inh
Cc1[nH]c2ccccc2c1CCCNC1CCCCC1	-	-
O=C(CN1C(=O)CN=C(c2ccccc2)c2cc(Cl)ccc21)NCc1cccc(Cl)c1	91	-
COc1ccc(C2(CN)CCOCC2)cc1OC	-	-
Cc1c(C#N)c(N)n(CC2CCCO2)c1C (stereo unspecified)	-	.
COC(=O)Nc1cc(N/C(N)=N/[N+](=O)[O-])ccc1C	-	-
NC1(c2ccc(F)cc2)CC1	-	.
COc1ccc2c(c1)C1(CCN(S(=O)(=O)c3ccccc3F)C1)C(=O)N2C (stereo unspecified)	-	-
Cc1cccc(N2CCN(Cc3ccccc3)CC2)c1C	-	-
N/C(=N\N=C/c1ccc([N+](=O)[O-])o1)c1nonc1N	-	.
O=C(NC(Oc1ccc(Br)cc1)C(Cl)(Cl)Cl)c1ccco1 (stereo unspecified)	-	-
Cc1cccc(C)c1-n1c(C(F)(F)F)nc2ccccc2c1=O	-	-
Cc1cccc(NC(=O)CN2C(=O)CN=C(c3ccccc3)c3cc(Cl)ccc32)c1C	54	-
CN(C)c1ccc([N+](=O)[O-])c2cccnc12	-	.
COc1ccc2c(c1)OC(=Cc1ccccc1OC(=O)N(C)C)C2=O	-	-
CCCCCC(=O)NC(Oc1ccccc1)C(Cl)(Cl)Cl (stereo unspecified)	81	-
CN(C)/C=C/c1c(C=O)c2cc([N+](=O)[O-])ccc2n1Cc1ccccc1	100	-
CC(C)C(=O)NC(Oc1ccccc1)C(Cl)(Cl)Cl (stereo unspecified)	-	-
Cc1ccc(C2=NCC(=O)Nc3ccc(Br)cc32)cc1	97	-
C=CCC1(C(C)C)C(=O)NC(=O)NC1=O	-	.
CCN(CC)C(=O)c1ccc2c(c1)C1C=CCC1C(C(=O)O)N2 (stereo unspecified)	76	-
NCC1(c2ccc3c(c2)OCCO3)CCOCC1	-	106
O=c1oc2ccccc2c2c1C(c1ccc(O)cc1)c1c(c3ccccc3oc1=O)O2	96	69
COc1ccc2c(c1)C1(CCN(S(=O)(=O)c3cccc(C#N)c3)C1)C(=O)N2C (stereo unspecified)	-	-
CCN1C(=O)NC(=O)/C(=C/c2cn(CC(=O)N3CCCCC3)c3ccccc23)C1=O	-	-
COc1cccc(C2C3C(=NN2C(C)=O)C2CCN3CC2)c1 (stereo unspecified)	-	-
Cc1nc2ccc(I)cc2c(=O)n1-c1cccc(C(F)(F)F)c1	-	-
COc1ccccc1CN1CCN(c2cccc(C)c2C)CC1	-	-
Cc1ccc2cccc(OC(=O)N(C)c3ccccc3)c2n1	-	-
O=C1NC(=O)C(=O)C(O)(O)N1	-	.
